Experiment [1] in a line: stimulators of nuclear beta-catenin in C2C12, primary screen, imaging, WNT3A-conditioned medium, mouse C2C12, NPC library (AID 1117326; in the data active means nuclear beta-catenin stimulation mostly above about 4.2%, no sharp cut-off; inactive means mostly below about 10%). The note with it: stronger effect = higher value.
The nature of experiment [2]: stimulators of insulin release from INS-1E, primary screen, cell-based, 5 mM glucose, NPC library (AID 1117329;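 active means compound raises insulin release from rat beta cells at 5 mM glucose, no numeric limit stated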). The note with it: rat INS-1E insulin secretion, at 10 µM, stronger effect = higher value.
Experiment [3] in a line: growth inhibition of GSK3B-pretreated HCT116 cells – cell-based, CellTiter-Glo, 0.2 to 20 µM (AID 1117336;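 active means compounds lowering colon cancer cell viability after pretreatment blocking the GSK3B kinase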). The note with it: HCT116 viability after GSK3B inhibitor, at 20 µM, stronger effect = higher value.
Experiment [4] can be described thus: inhibition of endothelial tube formation, primary screen, imaging, VEGF stimulated, CD31 staining, tube area, NPC library (AID 1117340;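 active means compound that reduces growth-factor-driven endothelial tube area in a mixed cell culture, no cutoff stated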). As to conditions: VEGF-stimulated ADSC/ECFC co-culture, at 10 µM, stronger effect = higher value.
Experiment [5] is described as follows: glucagon-like peptide 1 release enhancers, primary assay, NCI-H716 cell line, NPC library (AID 1117341;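 active means compound raises GLP1 secretion from the human gut endocrine cells, with no numeric limit stated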). The note with it: NCI-H716 cells, at 10 µM, stronger effect = higher value.
Experiment [6] can be described thus: HCT116 colon cancer cell growth inhibition, primary screen, CellTiter-Glo luminescence, NPC library (AID 1117342;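 active means compounds that lower survival of HCT116 colon cancer cells in the luminescence readout, no numeric limit stated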). As to conditions: at 20 µM (top of the series). For orientation: Cellular ATP, detected with luciferase, serves as a proxy for viable cell number.
Experiment [7] can be described thus: CellTiter-Glo luminescent readout of SW480 viability loss, NPC library primary (AID 1117343;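 active means compounds that lower viability of the colon cancer cells in the luminescence readout, with no numeric limit stated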). As to conditions: CellTiter-Glo luminescence; at 20 µM (top of the series).
Experiment [8] can be described thus: decreased DLD-1 cellular survival, CellTiter-Glo luminescent readout, NPC compound collection, primary HTS (AID 1117346;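 active means compounds that lower survival of DLD-1 colon cancer cells in the luminescence readout, no cutoff given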). The note with it: DLD-1 viability, CellTiter-Glo luminescence; at 20 µM (top of the series).
The target of experiment [9] is 6-phosphogluconate dehydrogenase, decarboxylating (Homo sapiens) (UniProt P52209). Nature of the experiment: 6PGD enzyme inhibitors, primary screen, biochemical, human, recombinant enzyme, NADPH absorbance (AID 1159550;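 active means at least 20% inhibition of 6-phosphogluconate dehydrogenase activity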). As to conditions: recombinant 6PGD, NADPH absorbance 341 nm; at 10 µM; stronger effect = higher value.
The nature of experiment [10]: differential killing of epithelial or mesenchymal cells, primary screen, imaging, PC-3E GFP, TEM4-18 mCherry, co-culture (AID 1345086;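 active means compounds killing one labelled cell type while sparing the other, by normalised counts and ratio limits, not self-fluorescent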;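 on all read-outs here: cells exposed to compound for 72 h before imaging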;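 on red/green cell ratio (normalised): normalised mesenchymal count divided by normalised epithelial count so high means epithelial killing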). As to conditions: imaging cell counts, at 1 µM; for red/green cell ratio (normalised): actives lie on both sides, counts scaled to control wells, 1 = unselective.
A short description of experiment [11]: survival rescue of mitochondrial mutant cells in low glucose, primary screen, MELAS cybrids, Rieske KO mouse fibroblasts, CellTiter-Glo (AID 1508586).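 Further: z relative to plate mean and SD of compound and empty wells.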
Experiment [12] addresses NAD(+) hydrolase SARM1 (Homo sapiens) (UniProt Q6SZW1). Briefly: SARM1 TIR NADase inhibitors, cell lysate, NAD-Glo luminescence (AID 1508614;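 active means compound whose remaining NAD level is above about 45 nM, limit read from the data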). As to conditions: SAM-TIR HEK293T lysate NADase, at 1 µM, stronger effect = higher value.
Experiment [13] has as its target Mitogen-activated protein kinase 7 (Homo sapiens) (UniProt Q13164). Nature of the experiment: ERK5 transactivation activators in reporter cells, primary screen, cell-based, HTS (AID 1508626;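 active means luciferase signal above three times the same-plate solvent-only control wells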;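 further: luciferase driven by Gal4-ERK5 fusion binding five Gal4 sites before minimal TATA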). The note with it: HeLa Gal4-ERK5 transactivation, 18 h, at 5 µM, stronger effect = higher value.
Experiment [14] can be described thus: modulation of C. elegans fzo-1 (AID 1259413; call rule not given here;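 further: fzo-1 mutant C. elegans worms in liquid wells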). As to conditions: C. elegans fzo-1 modulator screen, mean read-out; stronger effect = higher value.
The subject of the next experiment is F380Y. Nature of the experiment: modulators of BK channel variants, profiling panel, selectivity assay, cell-based, U2OS BacMam, thallium flux, beta subunits (AID 1259406;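 active means thallium flux through the channel raised or lowered by more than 3 SD from vehicle-only wells, actives on both sides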;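 further: initial slope of Thallos dye fluorescence rise after thallium is added; log ratio against the mean of 0.3% DMSO vehicle wells on the same plate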). The note with it: at 30 µM.
The subject of another experiment is F380Y/beta1. The experiment is described as above. As to conditions: at 30 µM.
Another experiment concerns F380Y/beta2Delta. Described as above. As to conditions: at 30 µM.
The mark [15] stands for this setting: measured here: epithelial PC-3E GFP cell survival.
Setting [16] is: measured here: mesenchymal TEM4-18 mCherry cell survival.
Setting [17] is: MELAS cybrid survival, CellTiter-Glo 48 h, stronger effect = higher value.
[18] abbreviates: Rieske KO mouse fibroblast survival, CellTiter-Glo 72 h.

“And” between values parts separate entries of the source, which are not always exact repeats. Equal values may be shown once. The source made the active and inactive calls.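 How the source made its calls, unless noted: active means mean z-score across replicates of 1.96 or higher in either the MELAS or the Rieske mutant cell line; inactive means the rest.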

This is an account of results in PubChem BioAssay.

Sequence of Mitogen-activated protein kinase 7 (Homo sapiens) (Q13164 whole entry, looked up, the tested form may be a part): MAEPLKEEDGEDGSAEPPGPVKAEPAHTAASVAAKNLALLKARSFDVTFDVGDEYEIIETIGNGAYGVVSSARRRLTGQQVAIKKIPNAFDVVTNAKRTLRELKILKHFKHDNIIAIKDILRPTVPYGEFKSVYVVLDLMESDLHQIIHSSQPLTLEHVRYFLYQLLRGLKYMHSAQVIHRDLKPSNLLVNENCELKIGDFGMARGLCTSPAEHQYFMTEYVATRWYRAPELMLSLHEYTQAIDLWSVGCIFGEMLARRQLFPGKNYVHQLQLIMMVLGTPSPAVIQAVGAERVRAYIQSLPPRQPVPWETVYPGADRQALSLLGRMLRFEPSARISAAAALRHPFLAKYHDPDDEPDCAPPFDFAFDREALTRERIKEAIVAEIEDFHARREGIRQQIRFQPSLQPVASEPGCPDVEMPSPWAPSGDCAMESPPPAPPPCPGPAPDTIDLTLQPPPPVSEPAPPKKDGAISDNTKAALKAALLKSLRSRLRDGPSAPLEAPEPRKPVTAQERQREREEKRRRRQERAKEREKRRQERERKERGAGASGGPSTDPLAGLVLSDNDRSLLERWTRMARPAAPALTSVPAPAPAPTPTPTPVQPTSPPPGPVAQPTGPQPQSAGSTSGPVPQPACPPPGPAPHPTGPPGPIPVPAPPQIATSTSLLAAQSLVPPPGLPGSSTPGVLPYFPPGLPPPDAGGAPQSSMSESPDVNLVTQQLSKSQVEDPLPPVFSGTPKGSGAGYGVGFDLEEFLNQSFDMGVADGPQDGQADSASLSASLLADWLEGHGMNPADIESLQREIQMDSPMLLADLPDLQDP
Sequence of NAD(+) hydrolase SARM1 (Homo sapiens) (Q6SZW1 whole entry, looked up, the tested form may be a part): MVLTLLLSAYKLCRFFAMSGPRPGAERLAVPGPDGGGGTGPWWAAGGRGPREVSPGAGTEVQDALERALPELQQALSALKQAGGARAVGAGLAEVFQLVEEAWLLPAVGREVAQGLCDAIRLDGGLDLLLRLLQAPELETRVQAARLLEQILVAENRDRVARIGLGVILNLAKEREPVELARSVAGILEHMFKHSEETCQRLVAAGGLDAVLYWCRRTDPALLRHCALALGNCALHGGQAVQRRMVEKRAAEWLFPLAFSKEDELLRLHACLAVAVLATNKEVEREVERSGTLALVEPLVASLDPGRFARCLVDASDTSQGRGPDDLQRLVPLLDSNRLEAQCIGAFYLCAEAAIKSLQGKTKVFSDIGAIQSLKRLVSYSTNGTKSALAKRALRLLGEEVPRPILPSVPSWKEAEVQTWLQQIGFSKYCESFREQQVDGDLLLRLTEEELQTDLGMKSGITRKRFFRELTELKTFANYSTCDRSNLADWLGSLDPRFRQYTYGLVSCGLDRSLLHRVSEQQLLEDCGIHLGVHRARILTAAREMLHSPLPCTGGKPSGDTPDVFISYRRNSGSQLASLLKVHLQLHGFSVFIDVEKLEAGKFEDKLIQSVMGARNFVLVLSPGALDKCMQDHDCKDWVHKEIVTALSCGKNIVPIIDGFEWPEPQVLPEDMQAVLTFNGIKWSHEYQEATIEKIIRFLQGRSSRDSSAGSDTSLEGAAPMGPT
Sequence of 6-phosphogluconate dehydrogenase, decarboxylating (Homo sapiens) (P52209 whole entry, looked up): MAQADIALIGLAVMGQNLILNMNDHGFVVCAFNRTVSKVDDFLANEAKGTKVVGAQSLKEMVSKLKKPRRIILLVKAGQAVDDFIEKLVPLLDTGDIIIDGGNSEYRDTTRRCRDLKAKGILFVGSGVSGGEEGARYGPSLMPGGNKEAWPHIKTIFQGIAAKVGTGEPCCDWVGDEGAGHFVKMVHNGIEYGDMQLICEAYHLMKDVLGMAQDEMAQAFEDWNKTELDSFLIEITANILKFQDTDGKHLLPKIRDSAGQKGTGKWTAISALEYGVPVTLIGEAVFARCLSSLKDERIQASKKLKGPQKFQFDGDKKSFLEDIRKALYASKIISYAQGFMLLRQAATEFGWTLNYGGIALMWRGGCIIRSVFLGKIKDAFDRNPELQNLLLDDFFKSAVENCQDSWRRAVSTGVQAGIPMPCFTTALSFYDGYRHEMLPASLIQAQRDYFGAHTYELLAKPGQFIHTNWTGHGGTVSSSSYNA

For orientation: inhibition means the change of the read-out against control, counted positive when it falls. Consider `CCN(CC)CCCC(C)Nc1ccnc2cc(Cl)ccc12` (stereo not given), for which the nuclear beta-catenin stimulation in [1] (at 10 µM) was 1.4% (inactive); in experiment [1] (stimulation, at 2 µM), -0.7%. The insulin secretion stimulation in experiment [2] is 11.2% (inactive). The viability decrease in experiment [3] is -10.8% (inactive). The tube area decrease in experiment [4] was 23% (inactive). In [5], the GLP1 secretion stimulation is 6.3% (inactive). Also, the inhibition of viability in experiment [6] is 19.9% (inactive). Further, the viability decrease (inhibition) in experiment [7] was 31.4% (inactive); in [8], 5.6% (inactive). For the same compound, in experiment [9], the inhibition is 7.49% (inactive). Further, the red/green cell ratio (normalised) in [10] is 1.21 (inactive). The normalised cell number turned out to be 0.99 in [10] (setting [15]) and 1.2 in [10] (setting [16]). In addition, the z-score in experiment [11] (setting [17]) is 0.423 (inactive) and -0.395 (inactive); in [11] (setting [18]) it was 0.725 and -1.28. Also, the remaining NAD in experiment [12] was 10 nM (inactive). In addition, in [13], the luciferase signal was 40 AU (inactive).

As for `c1ccc([C@H]2CN3CCSC3=N2)cc1`, the nuclear beta-catenin stimulation was -0.8% (inactive) in [1] (at 10 µM) and -0.5% in [1] (stimulation, at 2 µM). Also, the insulin secretion stimulation in [2] was 0.8% (inactive). Also, in [3], the viability decrease was -1.75% (inactive). The tube area decrease in experiment [4] is 2.3% (inactive). Also, the GLP1 secretion stimulation in [5] is -1.2% (inactive). In addition, the inhibition of viability in [6] was -2.5% (inactive). The viability decrease (inhibition) in experiment [7] was -10.8% (inactive); in experiment [8], -6.9% (inactive). In addition, the inhibition in experiment [9] was -3.99% (inactive). Further, the z-score in experiment [11] (setting [17]) is -0.321 (inactive) and -0.38 (inactive); in [11] (setting [18]), -0.0854 and -1.67. In addition, the remaining NAD in [12] was 10 nM (inactive). Further, the luciferase signal in experiment [13] was 44 AU (inactive).

Consider `CC(C)[N+](C)(C)CC(O)COc1cccc2ccccc12` (stereo not given), for which the nuclear beta-catenin stimulation in [1] (at 10 µM) was -2.3% (inactive); in experiment [1] (stimulation, at 2 µM), -0.7%. The insulin secretion stimulation in [2] is 2.4% (inactive). For the same compound, the viability decrease in experiment [3] was 7.2% (inactive). For the same compound, the tube area decrease in experiment [4] is -21% (inactive). The GLP1 secretion stimulation in experiment [5] is 3% (inactive). For the same compound, the inhibition of viability in experiment [6] is 34.1% (inactive). In addition, the viability decrease (inhibition) in experiment [7] was -0.7% (inactive); in experiment [8], 5.7% (inactive).

On to `Clc1cccc(Cl)c1NC1=NCCN1`, for which the nuclear beta-catenin stimulation was 0.7% (inactive) in [1] (at 10 µM) and 0.7% in experiment [1] (stimulation, at 2 µM). In [2], the insulin secretion stimulation is 1.9% (inactive). The viability decrease in [3] was -10.4% (inactive). Besides, the tube area decrease in [4] is -5.1% (inactive). Also, the GLP1 secretion stimulation in [5] is 1% (inactive). Besides, the inhibition of viability in experiment [6] is -0.6% (inactive). Besides, the viability decrease (inhibition) is -15.3% (inactive) in experiment [7] and -4.9% (inactive) in experiment [8]. Also, the inhibition in [9] is 13.3% (inactive). In addition, the mean signal in experiment [14] was 231 (inactive). In addition, in experiment [10], the red/green cell ratio (normalised) was 1.14 (inactive). The normalised cell number came out at 1.33 in experiment [10] (setting [15]) and 1.52 in experiment [10] (setting [16]). Also, the z-score was -0.353 (inactive) and 0.0276 (inactive) and 0.719 (inactive) in experiment [11] (setting [17]); 0.516 and -0.377 and -0.412 in experiment [11] (setting [18]). In addition, the remaining NAD in experiment [12] was 10 nM (inactive). In [13], the luciferase signal was 64 AU (inactive). Moreover, the log fold change Tl+ flux in the experiment with F380Y was 0.0065 (inactive); in the experiment on F380Y/beta1 it was 0.0554 (inactive); in the experiment with F380Y/beta2Delta, 0.0431 (inactive).

Take `Oc1ccc(/C=C/c2cc(O)cc(O)c2)cc1`: the nuclear beta-catenin stimulation in [1] (at 10 µM) was 2.4% (inactive); in experiment [1] (stimulation, at 2 µM), 2.2%. Besides, in experiment [2], the insulin secretion stimulation is 0.1% (inactive). In addition, the viability decrease in experiment [3] was 19% (inactive). For the same compound, the tube area decrease in experiment [4] was 56.1% (active). The GLP1 secretion stimulation in experiment [5] is 2.9% (inactive). Also, in experiment [6], the inhibition of viability is 65% (active). In addition, the viability decrease (inhibition) in [7] was 75.5% (active); in experiment [8], 35.3% (inactive). Moreover, the inhibition in experiment [9] is 0.743% (inactive). Moreover, the mean signal in experiment [14] was 256 (inactive). The red/green cell ratio (normalised) in experiment [10] is 1.06 (inactive). For the same compound, the normalised cell number in experiment [10] (setting [15]) stood at 0.97; in [10] (setting [16]) it was 1.04. Besides, in [13], the luciferase signal was 84 AU (inactive). The log fold change Tl+ flux in the experiment on F380Y was 0.101 (inactive); in the experiment with F380Y/beta1, 0.199 (active); in the experiment with F380Y/beta2Delta, 0.155 (active).

As to `Cc1noc(NS(=O)(=O)c2ccc(N)cc2)c1C`, the nuclear beta-catenin stimulation in experiment [1] (at 10 µM) is 0.8% (inactive); in [1] (stimulation, at 2 µM), 0.7%. Moreover, the insulin secretion stimulation in [2] is -1.5% (inactive). For the same compound, the viability decrease in experiment [3] was -14.5% (inactive). Moreover, the tube area decrease in experiment [4] was 8.7% (inactive). The GLP1 secretion stimulation in [5] is 0.1% (inactive). Moreover, the inhibition of viability in experiment [6] is 0.13% (inactive). The viability decrease (inhibition) was -27% (inactive) in experiment [7] and -5.7% (inactive) in [8]. In experiment [9], the inhibition was -15.2% (inactive). For the same compound, the mean signal in experiment [14] is 256 (inactive). The red/green cell ratio (normalised) in experiment [10] is 1.68 (inactive). The normalised cell number in [10] (setting [15]) stood at 0.73; in experiment [10] (setting [16]), 1.22. The z-score in [11] (setting [17]) was -0.0643 (inactive) and 0.19 (inactive); in experiment [11] (setting [18]), -0.11 and -0.107. In experiment [12], the remaining NAD was 10 nM (inactive). Further, the luciferase signal in experiment [13] is 100 AU (inactive). The log fold change Tl+ flux in the experiment with F380Y is 0.00425 (inactive); in the experiment on F380Y/beta1, -0.0556 (inactive); in the experiment on F380Y/beta2Delta it was 0.028 (inactive).
